VLA-4 agonist: enhancers of LDV-FITC binding to VLA-4 integrin, primary screen, Jurkat cells, flow cytometry. activation, % at 10 µM (by protocol). 24,000 tested, under 10 active;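 active = fluorescent ligand binding to cells raised by more than 40% of the manganese-induced maximum; inconclusive = compound's own fluorescence above 85% of the ligand control signal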;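 also: 0% = ligand binding without compound and 100% = manganese-stimulated maximal binding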
FPRL1 ligand: human FPRL1 ligands by binding competition, primary screen, cell-based, FPR counter-screen, flow cytometry | FPRL1-expressing cells, fluorescent ligand binding inhibition | inhibition, % (no concentration beside the values) | 24,000 tested, 0.3% active;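 also: 0% = buffer alone and 100% = receptor blocker peptide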
Target sequence (P25090 whole entry, looked up): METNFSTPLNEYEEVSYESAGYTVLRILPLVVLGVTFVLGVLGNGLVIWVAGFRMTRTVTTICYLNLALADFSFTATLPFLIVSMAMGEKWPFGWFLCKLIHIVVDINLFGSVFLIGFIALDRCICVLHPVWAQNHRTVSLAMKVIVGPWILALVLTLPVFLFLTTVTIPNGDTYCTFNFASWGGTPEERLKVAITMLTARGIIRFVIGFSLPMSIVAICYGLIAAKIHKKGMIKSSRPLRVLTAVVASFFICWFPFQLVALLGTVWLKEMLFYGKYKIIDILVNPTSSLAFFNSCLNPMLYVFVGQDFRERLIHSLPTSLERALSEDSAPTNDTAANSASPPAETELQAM
VLA-4 antagonist: inhibitors of LDV-FITC binding to Mn2+-activated VLA-4, primary screen, Jurkat cells; LDV-FITC binding with Mn2+, flow cytometry; 100% = Mn2+-driven binding gain fully reversed; inhibition, % at 10 µM (by protocol); 24,000 tested, 0.2% active; AID 529, 2006;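 active = inhibition above 50%; inconclusive = compound itself fluorescent, judged against control cell fluorescence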;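 also: 0% = Mn2+ stimulated cells lacking compound and 100% = ligand binding without Mn2+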
Jurkat autofluor: compound autofluorescence on Jurkat cells, primary screen, artefact control for VLA-4 allosteric ligand project, cell-based, flow cytometry; active compounds read high; 1 = vehicle-only cell background; fluorescence ratio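 (tested at 10 µM compound in the well)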; 24,000 tested, 0.61% active;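 active = fluorescence ratio above 2.44, which is 1 plus 3 SD of all ratios; inconclusive = signal too bright to measure linearly, ratio around 10 or more; inactive = fluorescence ratio below 2.44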;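 also: green fluorescence of cells measured with 488 nm excitation and 530 nm emission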
FPR ligand: human FPR ligands by binding competition, primary screen, cell-based, FPRL1 counter-screen, flow cytometry | fMet-Leu-Phe receptor (Homo sapiens), P21462 | 24,000 tested, 0.74% active | inhibition, % (no concentration beside the values) | FPR-expressing cells, fluorescent ligand binding;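 also: 0% = buffer wells and 100% = receptor blocker peptide wells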
Proteasome disasm: inhibitors of ATP-driven 26S proteasome dissociation, primary screen, biochemical, bead-based flow cytometry, GFP-tagged proteasome | anti-FLAG beads, GFP-proteasome disassembly | 24,000 tested, 0.2% active | inhibition of disassembly, % (no concentration beside the values);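 active = inhibition of disassembly above about 33%, limit read from the data; inconclusive = likely self-fluorescent, control bead median signal at least 40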;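 also: plate controls were ATP control with full disassembly for no effect and ATP-gamma-S intact proteasomes for full effect; higher percent means more bead fluorescence retained so stronger block of disassembly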
* marks the source's active call; other numbers are inactive results; ? = inconclusive; . = no result shown. Sampled rows, rich in hits. Any-hit rate of the full collection: about 1.9%. Rule as the data show it, unless noted: active = inhibition above about 30%; inconclusive = no clear call, values can overlap the other calls; inactive = below that.

SMILES | VLA-4 agonist | FPRL1 ligand | VLA-4 antagonist | Jurkat autofluor | FPR ligand | Proteasome disasm
CC(=O)c1c(C)[nH]c(C(=O)N2CCN(C(=O)c3ccco3)CC2)c1C | ? | 3 | ? | 1 | -5 | 0
CN(C)c1ccc(/C=C/C(O)=C2/C(=O)N(C)C3(C)CC2c2ccccc2O3)cc1 (stereo not drawn) | ? | -18 | ? | 6.9* | -15 | 85*
COc1ccc(-n2c(Cc3cccn3C)nnc2SCC(=O)Nc2ccc(Cl)cc2)cc1 | -4 | 1 | 7 | 0.9 | 56* | 2
CCCCCOC(=O)CSc1nnc(-c2cc(OC)c(OC)c(OC)c2)o1 | -6 | 6 | 5 | 1.1 | 5 | 0
COc1cc2c3c(c1)/C(=C1/SC(NC(C)=O)=NC1=O)C(=O)N3C(C)(C)C=C2C | 7 | 11 | -5 | 1 | 30* | 3
CCOC(=O)C1=C(C)N=C2SC(C)C(=O)N2C1c1cccc(F)c1 (stereo not drawn) | -8 | -2 | -4 | 1 | -5 | -1
O=C(Nc1ccc2c(c1)OCO2)C(c1ccc(Cl)cc1)N1CCN(C(=O)c2ccco2)CC1 (stereo not drawn) | -6 | 8 | -13 | 0.98 | 9 | 2
COc1ccccc1-c1nnc(NC(=O)c2ccc(S(=O)(=O)N(C)C)cc2)o1 | ? | 6 | ? | 5.1* | -2 | 0
COc1cccc2sc(Nc3nnc(-c4ccc(F)cc4)o3)nc12 | 0 | . | 90* | 1.1 | . | .
Cc1ccc(C)c(-n2c(CNC(=O)c3ccco3)nnc2SCC(=O)Nc2nnc(C)s2)c1 | 4 | -2 | -11 | 1.1 | 1 | 0
COCCn1c(=O)[nH]c2cc(C(=O)N3CCN(Cc4ccc5c(c4)OCO5)CC3)ccc2c1=O | 6 | 2 | -35 | 1.1 | 24 | -1
COc1ccc(-c2nnc(NC(=O)c3ccc(S(=O)(=O)N4COCC4(C)C)cc3)o2)cc1 | ? | -2 | ? | 6.3* | -6 | -2
Cc1cccc(-c2noc(CN(C(=O)c3c(-c4ccccc4Cl)noc3C)C(C)C)n2)c1 | -15 | 0 | 59* | 1.1 | -8 | 2
Cn1c(=O)[nH]c(=O)c2c1nc(CN1CCN(c3ccc(F)cc3)CC1)n2CCN1CCOCC1 | 5 | 0 | -9 | 1.1 | -3 | 0
O=C(O)CCCNc1cc(N2CCC3(CC2)OCCO3)c2noc3c2c1C(=O)c1ccccc1-3 | ? | 73* | ? | 5.2* | 32* | -3
CCCCOC(=O)CSCC(=O)Nc1cc(C)on1 | 1 | -1 | -3 | 1.1 | 2 | 0
Cc1cc(O)c(-c2cc(C(=O)Nc3ccc(S(=O)(=O)N4CCOCC4)cc3)[nH]n2)cc1C | -24 | 2 | 56* | 1.1 | -2 | 0
O=C(CSCc1cnn(-c2ccccc2)c1-n1cccc1)NCC1CCCO1 (stereo not drawn) | -4 | -4 | -6 | 1.1 | -2 | 2
Nc1ccc(Nc2ccccc2N)cc1 | ? | 47* | ? | 5.2* | 3 | ?
Cc1ccccc1-c1nc(CN2CCC(C(=O)NCc3cccnc3)CC2)c(C)o1 | -1 | -3 | 11 | 1.1 | -3 | 3
O=C(Cn1c(=O)oc2ccccc21)N1CCN(c2ccccc2)CC1 | ? | 4 | ? | 2.5* | 22 | 3
CCCS(=O)(=O)N1CCC(C(=O)N2CCCC2)CC1 | 2 | 4 | -17 | 1 | -2 | -1
COc1ccc(-c2nc(C(N)=O)c3[nH]c(=O)n(-c4cccc(Cl)c4)c3n2)cc1OC | ? | -9 | ? | 4.5* | -8 | 5
Cc1ccc(C)c(N2CCN(S(=O)(=O)c3c(C)noc3/C=C/N(C)C)CC2)c1 | -3 | 1 | ? | 1 | -8 | 49*
CCOC(=O)c1ccc(COC(=O)c2cc3ccccc3oc2=O)o1 | -11 | 1 | 1 | 1 | -10 | 1
SMILES | VLA-4 agonist | FPRL1 ligand | VLA-4 antagonist | Jurkat autofluor | FPR ligand | Proteasome disasm
CSc1ccc(C2NC(=O)c3c(sc4c3CCN(C)C4)N2)cc1 (stereo not drawn) | ? | -4 | ? | 4.7* | -3 | 4
COc1nc(OC)nc(N2CCC(C(=O)NCc3cccs3)CC2)n1 | 6 | 3 | -18 | 1.1 | -2 | -2
Cc1cccc(NC(=O)c2sc3nc(-c4ccccc4)cn3c2C)n1 | ? | -15 | ? | 3.4* | -9 | 0
Cc1[nH]n2c(=O)cc(C(C)C)nc2c1-c1ccccc1 | . | -1 | . | . | -4 | .
CCOc1cc(NC(=O)c2ccco2)c(OCC)cc1NC(=O)CCc1ccc(OC)cc1 | -4 | 1 | -19 | 1.1 | 33* | -1
Cc1nc(NCc2ccccn2)c2ccccc2n1 | ? | -18 | ? | 2.8* | -12 | 28
CCc1nnc(NC(=O)c2ccc(S(=O)(=O)N(CCOC)CCOC)cc2)o1 | ? | 2 | ? | 3.6* | 0 | -2
Cc1cccn2c(=O)c3cc(C#N)c(=NC(=O)c4ccncc4)n(Cc4ccco4)c3nc12 | ? | 9 | ? | 4.1* | 10 | -1
Cc1cccn2c(=O)c3cc(C(=O)N4c5ccccc5CC4C)n(C)c3nc12 (stereo not drawn) | ? | -4 | ? | 2.7* | 1 | 4
CC(=O)NC(CCS(C)(=O)=O)C(=O)Nc1nccs1 (stereo not drawn) | 3 | -2 | -7 | 0.97 | 0 | -1
COc1ccc(CCN2C(=O)C(O)=C(C(=O)c3ccco3)C2c2cccs2)cc1OC (stereo not drawn) | . | 31* | . | . | 82* | .
COc1ccc(C2/C(=C(/O)c3ccc4c(c3)CC(C)O4)C(=O)C(=O)N2CCN2CCOCC2)cc1 (stereo not drawn) | . | 0 | . | . | 2 | .
CCOc1cc2c(cc1OCC)C(C(=O)O)C(c1cc(Br)c(O)c(OC)c1)N(C)C2=O (stereo not drawn) | ? | -1 | ? | 1 | 1 | 0
O=C(C1=C(O)C(=O)N(CCOCCO)C1c1cccs1)c1cccs1 (stereo not drawn) | . | 28 | . | . | 71* | .
CCC(=O)NC(C)C(c1cccs1)N1CCN(c2ccccc2)CC1 (stereo not drawn) | 2 | 47* | -12 | 0.96 | -4 | 0
CCCN1C(=O)C2C(C(=O)Nc3cccc(OC)c3)C3C=CC2(O3)C1C(=O)NC1CCCCC1 (stereo not drawn) | 1 | -8 | 1 | 1 | -6 | -1
Cc1nc2ccccc2c2oc(C(=O)N3CCc4ccccc43)cc12 | -7 | 26 | -7 | 1.1 | 38* | 0
COc1ccc(NC(=O)c2nnn(Cc3ccc(SC)cc3)c2N)c(OC)c1 | -1 | -2 | 11 | 1 | -1 | 0

Bioassay records as filed in PubChem.
